Data: PubChem BioAssay AID1159580 (chemical genetic matrix, 2015)
About 2,000 (36%) of roughly 5,500 compounds were called active. About 18% were inconclusive and are not listed. No stated cut-off is given here; in the data, active means normalized growth mostly below about 0.91 (no sharp cut-off); inconclusive means no clear call, values can overlap the other calls; inactive means mostly above about 0.92. The list shows a part of the results.

Assay: chemical genetic growth profiling, strain panel (AID 1159580);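 further: tested at 20 µM; growth read once vehicle control cultures reached saturation at 30 °C; 1 = growth at the plate median or of vehicle wells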
Details: S. cerevisiae deletion strains, growth OD

Measured: normalized growth

CC(=O)O[C@H]1CC2CCC3C(CC[C@@]4(C)C3C[C@H]([N+]3(C)CCCCC3)[C@@H]4OC(C)=O)[C@@]2(C)C[C@@H]1N1CCCCC1 (stereo not given in full)
inactive: locus YAL021C, strain ccr4, stronger effect = lower value 1.02 | locus YAL026C, strain drs2, stronger effect = lower value 1.03 | locus YAL030W, strain snc1, stronger effect = lower value 1.03 | locus YBL061C, strain skt5, stronger effect = lower value 1.02 | locus YBR009C, strain hhf1, stronger effect = lower value 1.03 | locus YBR023C, strain chs3, stronger effect = lower value 1.02 | locus YBR171W, strain sec66, stronger effect = lower value 1.04 | locus YBR231C, strain swc5, stronger effect = lower value 1.03 | locus YBR279W, strain paf1, stronger effect = lower value 1.03 | locus YCL011C, strain gbp2, stronger effect = lower value 1.03 | locus YCL016C, strain dcc1, stronger effect = lower value 1.02 | locus YCL061C, strain MRC1, stronger effect = lower value 1.02 | locus YCL069W, strain vba3, stronger effect = lower value 1.02 | locus YCR088W, strain abp1, stronger effect = lower value 1.02 | locus YDL005C, strain med2, stronger effect = lower value 1.03 | locus YDL040C, strain nat1, stronger effect = lower value 1.01 | locus YDR001C, strain nth1, stronger effect = lower value 1.02 | locus YDR069C, strain doa4, stronger effect = lower value 1.02 | locus YDR137W, strain rgp1, stronger effect = lower value 1.07 | locus YDR159W, strain sac3, stronger effect = lower value 1.03 | locus YDR195W, strain ref2 1.03 | locus YDR297W, strain sur2, stronger effect = lower value 1.02 | locus YDR334W, strain swr1, stronger effect = lower value 1.02 | locus YDR335W, strain msn5, stronger effect = lower value 1.02 | locus YDR392W, strain spt3, stronger effect = lower value 0.868 | locus YEL003W, strain gim4, stronger effect = lower value 1.02 | locus YEL037C, strain rad23, stronger effect = lower value 1.02 | locus YEL061C, strain CIN8 (second series), stronger effect = lower value 1.03 | locus YER015W, strain faa2, stronger effect = lower value 1.02 | locus YER016W, strain bim1, stronger effect = lower value 1.02 | locus YER111C, strain swi4, stronger effect = lower value 1.01 | locus YER155C, strain BEM2 (second series), stronger effect = lower value 1.03 | locus YFR010W, strain ubp6, stronger effect = lower value 1.01 | locus YGL167C, strain pmr1, stronger effect = lower value 1.04 | locus YGL173C, strain kem1, stronger effect = lower value 1.03 | locus YGL227W, strain vid30, stronger effect = lower value 1.02 | locus YGL240W, strain doc1, stronger effect = lower value 1.04 | locus YGL253W, strain hxk2, stronger effect = lower value 1.01 | locus YHR013C, strain ard1, stronger effect = lower value 1.01 | locus YHR027C, strain rpn1, stronger effect = lower value 1.02 | locus YHR030C, strain SLT2, stronger effect = lower value 1.05 | locus YHR079C, strain IRE1, stronger effect = lower value 1.03 | locus YHR142W, strain chs7, stronger effect = lower value 1.02 | locus YJL092W, strain hpr5, stronger effect = lower value 1.01 | locus YJL095W, strain BCK1 (second series), stronger effect = lower value 1.02 | locus YJL095W, strain BCK1, stronger effect = lower value 0.993 | locus YJL115W, strain asf1, stronger effect = lower value 1.02 | locus YJL129C, strain trk1, stronger effect = lower value 1.03 | locus YJL154C, strain vps35, stronger effect = lower value 1.02 | locus YJL164C, strain tpk1, stronger effect = lower value 1 | locus YJL166W, strain qcr8, stronger effect = lower value 1.03 | locus YJL187C, strain SWE1, stronger effect = lower value 1.03 | locus YJR066W, strain TOR1, stronger effect = lower value 0.979 | locus YKL160W, strain elf1, stronger effect = lower value 1.03 | locus YKR026C, strain gcn3, stronger effect = lower value 0.998 | locus YKR091W, strain srl3, stronger effect = lower value 1.03 | locus YLL001W, strain dnm1, stronger effect = lower value 1.01 | locus YLL026W, stronger effect = lower value 1.02 | locus YLL041C, strain sdh2, stronger effect = lower value 1.02 | locus YLR027C, strain aat2, stronger effect = lower value 1.02 | locus YLR113W, strain HOG1, stronger effect = lower value 0.99 | locus YLR221C, strain rsa3, stronger effect = lower value 1.01 | locus YLR258W, strain gsy2, stronger effect = lower value 1.02 | locus YLR262C, strain YPT6 (second series), stronger effect = lower value 1.04 | locus YLR320W, strain mms22, stronger effect = lower value 1.02 | locus YLR342W, strain FKS1, stronger effect = lower value 1.02 | locus YLR357W, strain rsc2, stronger effect = lower value 1.04 | locus YLR370C, strain arc18, stronger effect = lower value 1.02 | locus YLR384C, strain iki3, stronger effect = lower value 1.03 | locus YML120C, strain ndi1, stronger effect = lower value 1.02 | locus YMR058W, strain fet3, stronger effect = lower value 1.03 | locus YMR125W, strain sto1, stronger effect = lower value 1.05 | locus YMR129W, stronger effect = lower value 1.02 | locus YMR205C, strain PFK2, stronger effect = lower value 1.05 | locus YMR231W, strain pep5, stronger effect = lower value 1.02 | locus YNL071W, strain lat1, stronger effect = lower value 1.01 | locus YNL183C, strain NPR1, stronger effect = lower value 0.965 | locus YNL209W, strain ssb2, stronger effect = lower value 1.02 | locus YNL248C, strain rpa49, stronger effect = lower value 1.01 | locus YNL322C, strain KRE1 (second series), stronger effect = lower value 1.02 | locus YNR049C, strain mso1, stronger effect = lower value 1.01 | locus YOR001W, strain rrp6, stronger effect = lower value 1.02 | locus YOR070C, strain gyp1, stronger effect = lower value 1.01 | locus YOR080W, strain dia2, stronger effect = lower value 1.04 | locus YOR083W, strain WHI5, stronger effect = lower value 1.02 | locus YOR106W, strain vam3, stronger effect = lower value 1.02 | locus YOR231W, strain MKK1, stronger effect = lower value 1.04 | locus YOR265W, strain rbl2, stronger effect = lower value 1.02 | locus YOR270C, strain vph1, stronger effect = lower value 1.04 | locus YOR290C, strain snf2, stronger effect = lower value 1.03 | locus YPL051W, strain arl3, stronger effect = lower value 1.01 | locus YPL078C, strain atp4, stronger effect = lower value 1.02 | locus YPL106C, strain sse1, stronger effect = lower value 1.02 | locus YPL240C, strain hsp82, stronger effect = lower value 1.01 | locus YPL256C, strain CLN2, stronger effect = lower value 1.04
